Results reported in PubChem BioAssay (EPA / NIEHS).
Records with an inconclusive call do not appear. The source made the active and inactive calls. How the source made its calls: active means hit-call score of the fitted dose curve at least 0.9, where 1 is the maximum; inconclusive means response in the unintended direction; inactive means score below 0.9.

Tests used:
[1] = TOX21_p53_BLA_p2_viability: Viability Assessment in the Tox21 HCT-116 p53 Agonism Beta-lactamase Assay, Phase 2 (AID 2283591);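 further: compound exposure lasted 16 h at 37 °C; actives lower the ATP signal meaning cytotoxicity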
Method in brief: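 HCT116 p53-bla cells, 4000/well, dosed after 5 h plating (217-fold dilution of DMSO stocks) and incubated 16 h at 37C. Viability taken as cellular ATP by CellTiter-Glo luminescence after 30 min RT; signal loss marks cytotoxicity.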

[2] = molecular target: Cellular tumor antigen p53 (Homo sapiens) (UniProt P04637); assay: TOX21_p53_BLA_p2_ratio: Tox21 HCT-116 p53 Agonism Beta-lactamase Assay, Ratio, Phase 2 (AID 2283592)
Cellular tumor antigen p53 (Homo sapiens), sequence (P04637 whole entry, looked up): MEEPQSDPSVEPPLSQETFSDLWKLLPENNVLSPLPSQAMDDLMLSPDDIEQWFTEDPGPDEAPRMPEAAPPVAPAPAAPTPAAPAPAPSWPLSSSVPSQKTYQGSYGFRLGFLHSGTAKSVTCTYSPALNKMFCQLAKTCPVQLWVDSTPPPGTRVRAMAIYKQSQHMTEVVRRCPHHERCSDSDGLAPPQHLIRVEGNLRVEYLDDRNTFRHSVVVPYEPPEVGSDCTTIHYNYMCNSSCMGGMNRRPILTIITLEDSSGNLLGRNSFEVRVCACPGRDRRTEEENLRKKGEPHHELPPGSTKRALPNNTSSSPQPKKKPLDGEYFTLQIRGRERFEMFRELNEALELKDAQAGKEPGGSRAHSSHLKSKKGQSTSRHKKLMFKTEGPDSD
Method in brief: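 Human colon HCT116 cells with an inducible p53 beta-lactamase reporter are exposed to test chemicals for 16 h at 37C. Reporter induction is read as the 460/530 nm emission ratio after CCF4-AM loading, normalized to DMSO.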

[3] = TOX21_p53_BLA_p3_viability: Viability Assessment in the Tox21 HCT-116 p53 Agonism Beta-lactamase Assay, Phase 3 (AID 2283593);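 further: cells exposed to compound for 16 h before reading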
Method in brief: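 HCT116 cells, 4000/well, dosed 5 h after plating by pin transfer (217-fold dilution from DMSO stock) and incubated 16 h at 37C, 5% CO2. Viability read as ATP luminescence with CellTiter-Glo after 30 min at room temperature.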

[4] = molecular target: Cellular tumor antigen p53 (Homo sapiens) (UniProt P04637); assay: TOX21_p53_BLA_p3_ratio: Tox21 HCT-116 p53 Agonism Beta-lactamase Assay, Ratio, Phase 3 (AID 2283596)
Method in brief: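 HCT116 p53-bla cells (4000/well) given compound in DMSO (217-fold dilution) after 5 h, incubated 16 h at 37C. CCF4-AM substrate 2 h at room temperature; 460/530 nm emission ratio, gain fitted against DMSO.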

[5] = TOX21_p53_BLA_p4_viability: Viability Assessment in the Tox21 HCT-116 p53 Agonism Beta-lactamase Assay, Phase 4 (AID 2283597);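 further: hits lower the luminescence signal meaning cytotoxicity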
Method in brief: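 Luminescent ATP readout (CellTiter-Glo, 30 min, room temperature) in the same wells as the p53 bla ratio. HCT116 cells were treated for 16 h at 37C with DMSO-dissolved compounds.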

[6] = molecular target: Cellular tumor antigen p53 (Homo sapiens) (UniProt P04637); assay: TOX21_p53_BLA_p4_ratio: Tox21 HCT-116 p53 Agonism Beta-lactamase Assay, Ratio, Phase 4 (AID 2283601)
Method in brief: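 HCT-116 p53 beta-lactamase reporter cells (4000/well) preincubated 5 h, then compound (217-fold dilution of DMSO stock) for 16 h at 37C. CCF4-AM substrate added 2 h at room temperature; 460/530 nm emission ratio fitted upward versus DMSO.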

[7] = molecular target: Cellular tumor antigen p53 (Homo sapiens) (UniProt P04637); assay: TOX21_p53_BLA_p5_ratio: Tox21 HCT-116 p53 Agonism Beta-lactamase Assay, Ratio, Phase 5 (AID 2283599)
Method in brief: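 HCT-116 p53-bla cells (4000/well) plated 5 h, dosed with compound (217-fold DMSO dilution) for 16 h at 37 C; CCF4-AM substrate 2 h at room temperature. Activity is the 460/530 nm emission ratio (405 nm excitation), fitted in gain-of-signal direction versus DMSO.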

[8] = TOX21_p53_BLA_p5_viability: Viability Assessment in the Tox21 HCT-116 p53 Agonism Beta-lactamase Assay, Phase 5 (AID 2283600)
Method in brief: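 Seeded cells (4000/well) settle 5 h before compound addition. Plates then incubate 16 h at 37C, receive FRET substrate for 2 h, and finally CellTiter-Glo, with luminescence measured after a 30 min room-temperature incubation.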

[9] = TOX21_PR_BLA_Followup_Agonist_viability: Viability Assessment in the Tox21 HEK293 Progesterone Receptor (PR) Agonism Beta-lactamase Follow-Up Assay (AID 2283935);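 further: signal loss means lower viability so actives are cytotoxic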
Method in brief: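 PR-UAS-bla HEK293T cells in 2% charcoal-stripped FBS medium, compound added after 6 hr plating, 16 hr at 37C/5% CO2. After bla FRET read, CellTiter-Glo added; luminescence read after 30 min at room temperature; signal loss marks cytotoxicity.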

[10] = TOX21_PR_BLA_Followup_Antagonist_viability: Viability Assessment in the Tox21 HEK293 Progesterone Receptor (PR) Antagonism Beta-lactamase Follow-Up Assay (AID 2283936);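 further: hits lower the luminescence signal meaning cytotoxicity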
Method in brief: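 PR-UAS-bla HEK293T cells (3,000/well, 2% charcoal-stripped FBS) given compound plus R5020 agonist, 16 h at 37C. CellTiter-Glo added after bla read, 30 min at room temperature; luminescence loss indicates cytotoxicity.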

PGR (gene 5241) = PGR (gene 5241) (UniProt P06401); assay: TOX21_PR_LUC_Followup_Antagonist: Tox21 HEK293 Progesterone Receptor (PR) Antagonism Luciferase Follow-Up Assay (AID 2283938);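 further: curve fitted upward as signal gain over DMSO baseline despite antagonist label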
PGR (gene 5241), sequence (P06401 whole entry, looked up): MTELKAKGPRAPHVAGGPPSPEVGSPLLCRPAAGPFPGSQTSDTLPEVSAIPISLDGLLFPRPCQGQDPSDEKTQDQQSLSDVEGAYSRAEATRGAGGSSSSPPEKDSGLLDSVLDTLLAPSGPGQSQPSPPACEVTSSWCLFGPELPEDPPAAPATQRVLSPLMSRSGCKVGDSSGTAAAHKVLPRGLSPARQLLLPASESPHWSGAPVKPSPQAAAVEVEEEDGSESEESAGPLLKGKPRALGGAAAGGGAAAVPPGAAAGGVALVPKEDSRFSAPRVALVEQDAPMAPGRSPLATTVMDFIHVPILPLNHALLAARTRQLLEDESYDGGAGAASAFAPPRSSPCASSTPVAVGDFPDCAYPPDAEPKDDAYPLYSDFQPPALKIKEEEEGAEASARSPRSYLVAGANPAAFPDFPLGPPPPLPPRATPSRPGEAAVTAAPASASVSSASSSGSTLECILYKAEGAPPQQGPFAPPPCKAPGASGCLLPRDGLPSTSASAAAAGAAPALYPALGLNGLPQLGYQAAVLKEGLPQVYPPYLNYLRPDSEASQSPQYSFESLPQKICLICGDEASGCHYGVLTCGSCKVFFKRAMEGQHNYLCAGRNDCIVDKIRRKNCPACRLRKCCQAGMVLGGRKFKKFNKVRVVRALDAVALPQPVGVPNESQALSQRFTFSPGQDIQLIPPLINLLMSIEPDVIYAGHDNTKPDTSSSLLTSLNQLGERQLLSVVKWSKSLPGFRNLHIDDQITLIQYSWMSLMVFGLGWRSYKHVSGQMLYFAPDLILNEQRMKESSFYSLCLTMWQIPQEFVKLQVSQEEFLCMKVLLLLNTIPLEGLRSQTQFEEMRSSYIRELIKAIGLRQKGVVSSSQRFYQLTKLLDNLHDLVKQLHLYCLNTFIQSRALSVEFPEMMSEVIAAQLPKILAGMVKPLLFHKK
Method in brief: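 Luciferase reporter in HEK293-PR-A-luc cells: 16 h compound treatment at 37C, ONE-Glo luminescence detection, DMSO as negative control and baseline.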

[11] = TOX21_PR_LUC_Followup_Antagonist_viability: Viability Assessment in the Tox21 HEK293 Progesterone Receptor (PR) Antagonism Luciferase Follow-Up Assay (AID 2283940)
Method in brief: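 HEK293-PR-A-luc cells, precultured 5 days in assay medium with 10% charcoal-stripped FBS, were seeded at 3,000 cells/well, treated with compounds in DMSO for 16 h at 37C, and viability was read as cellular ATP by CellTiter-Glo luminescence.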

Measured: outcome

O
inactive: [1] | [2] | [3] | [4] | [5] | [6]

Clc1ccc2cc3ccccc3cc2c1
inactive: [1] | [2] | [3] | [4] | [7] | [8]

CCCCN1CCCC1C(=O)Nc1c(C)cc(C)cc1C (stereo not drawn)
not listed: [7]
inactive: all other assays above
